# From ChEMBL document CHEMBL3988442, “University of Dundee, Small-Polar-MMV Screening Library” (2021)
# Hit rate of the full screen: of about 66,000 compounds, about 960 (1.5%) showed an effect of 50% or more. Only a selection was taken, and strong results are over-represented in it overall.
# System: Trypanosoma brucei
# Experiment: Trypanosoma brucei 72 hour study
# Type: functional, organism-based
# Set-up: scale not given: in the data most compounds retested in dose-response had high values
compound,measurement,setting,value
CC(C)(C)C(CCO)NC(=O)Nc1ccncc1 (centres undefined),Percent Effect,"30.3 µM, […]",-3.299%
COCCCNC(=O)CCn1nc(C)c2ccccc21,Percent Effect,"30 µM, 30.03 µM",61.88%
CCOCCCNC(=O)CCCC(=O)n1nc(C)c2ccccc21,Percent Effect,"30 µM, 30.03 µM",-9.537%
COCCCNC(=O)CCn1ncc2c(Cl)cccc21,Percent Effect,"30.3 µM, […]",-21.64%
Nc1ccc(C(=O)N2CCCC(C(=O)CCc3ccccc3)C2)cn1 (centres undefined),Percent Effect,"30 µM, 30.03 µM",42.45%
Cn1cc(N2CC3(CCN(Cc4ccoc4)CC3)OCC2=O)cn1.O=C(O)C(F)(F)F,Percent Effect,"30 µM, 30.03 µM",-14.91%
CCOC(=O)c1n[nH]cc1-c1cncn1CCn1nc(C)c(C)c1C.Cl,Percent Effect,"30.3 µM, […]",-11.29%
Cc1ncsc1C(=O)NC1CCN(CC(=O)NCc2ccccc2)CC1,Percent Effect,"30 µM, 30.03 µM",57.29%
Cc1ncsc1C(=O)NC1CCN(CC(N)=O)CC1,Percent Effect,"30.3 µM, […]",10.5%
Cc1ncsc1C(=O)NC1CCN(CC(=O)N(C)c2ccccc2)CC1,Percent Effect,"30 µM, 30.03 µM",32.24%
CC1CCCCN1C(=O)c1coc(COc2cccc3cnccc23)n1 (centres undefined),Percent Effect,"30.3 µM, […]",103.3%
O=C(c1coc(COc2cccc3cnccc23)n1)N1CCSCC1,Percent Effect,"30.3 µM, […]",-189.8%
O=C(c1coc(COc2cccc3cnccc23)n1)N1CCCCCC1,Percent Effect,"30.3 µM, […]",-73.19%
Cc1noc(Cl)c1CCC(=O)N1CCN(c2ccccc2)CC1,Percent Effect,"30.3 µM, […]",16.11%
Cc1cccc(N2CCN(C(=O)CCc3c(C)noc3Cl)CC2)c1,Percent Effect,"30.3 µM, […]",55.23%
Cc1noc(Cl)c1CCC(=O)N1CCN(c2ncccn2)CC1,Percent Effect,"30 µM, 30.03 µM",-22.8%
CN(CCC(O)c1ccccc1)Cc1nc(-c2ccccc2)no1 (centres undefined),Percent Effect,"30.3 µM, […]",-13.82%
same,Percent Effect,"10 mM, 10 mM as filed; unlikely as a test dose",-49.39%
CC(C)CN1CCC2(C1)CN(S(=O)(=O)c1cn(C)cn1)C2.O=C(O)C(F)(F)F.O=C(O)C(F)(F)F,Percent Effect,"30.3 µM, […]",-13.21%
Cc1ccccc1CN1CCC(c2nn(CCN)c3nccnc23)C1 (centres undefined),Percent Effect,"30.3 µM, […]",24.84%
COc1ccccc1CN1CCC(c2nn(CCN)c3nccnc23)C1 (centres undefined),Percent Effect,"30.3 µM, […]",99.59%
NCCn1nc(C2CCN(Cc3ccccc3Cl)C2)c2nccnc21 (centres undefined),Percent Effect,"30.3 µM, […]",22.22%
COCC(=O)N1C[C@@H]2CCCO[C@@H]2[C@H](N(C)Cc2ccco2)C1.O=C(O)C(F)(F)F,Percent Effect,"30 µM, 30.03 µM",-11.7%
O=C(O)C(F)(F)F.O=C1N(Cc2cccc(F)c2)CCC12CCN(c1ccccn1)CC2,Percent Effect,"30.3 µM, […]",-2.034%
COc1ccc2c(c1)[C@@H](CCNC(C)=O)CC(C)(C)O2,Percent Effect,"30.3 µM, […]",-14.03%
CNCC[C@H]1CC(C)(C)Oc2ccc(OC)cc21,Percent Effect,"30.3 µM, […]",-16.4%
CNCC[C@H]1CC(C)(C)Oc2ccc(OCC3CC3)cc21,Percent Effect,"30.3 µM, […]",86.36%
CN(C)c1nc2c(c(N3CCC4(CC3)CNC(=O)C4)n1)CCCC2,Percent Effect,"30 µM, 30.03 µM",23.78%
Cc1nc(N(C)C)nc(N2CCC3(CC2)CNC(=O)O3)c1C,Percent Effect,"30 µM, 30.03 µM",-29.71%
CN(C)c1nc2c(c(N3CCCC4(CC3)CNC(=O)O4)n1)CCCC2 (centres undefined),Percent Effect,"30 µM, 30.03 µM",52.4%
CN(C)S(=O)(=O)N1C[C@@H](OCc2cccnc2)[C@H]2OCCC[C@H]21.O=C(O)C(F)(F)F,Percent Effect,"30 µM, 30.03 µM",-11.52%
CN(Cc1cccc(OC(F)F)c1)Cc1nc2c(cnn2C)c(=O)[nH]1,Percent Effect,"30.3 µM, […]",-25.39%
CN(CCS(=O)(=O)c1cc(Cl)ccc1Cl)CC(N)=O,Percent Effect,"30 µM, 30.03 µM",-15.71%
CN(CCS(=O)(=O)c1cc(Cl)ccc1Cl)CC(=O)Nc1cccc(F)c1,Percent Effect,"30 µM, 30.03 µM",-17.26%
CN(CCS(=O)(=O)c1cc(Cl)ccc1Cl)CC(=O)Nc1ccc(F)cc1,Percent Effect,"30 µM, 30.03 µM",64.98%
CC(=O)NC[C@]1(O)CCN(C(=O)c2ccc3c(c2)OCO3)C[C@H]1O,Percent Effect,"30.3 µM, […]",-26.03%
c1cc2cc[nH]c2c(CC2CN(Cc3cscn3)C2)n1,Percent Effect,"30.3 µM, […]",-15.51%
Cc1cnc(N2CCOCC3(CCN(c4ccccn4)C3)C2)nc1.O=C(O)C(F)(F)F.O=C(O)C(F)(F)F (centres undefined),Percent Effect,"30 µM, 30.03 µM",-35.16%
CC(=O)NCC(=O)N1CCC2(CC1)C(=O)N(CC1CC1)c1ccccc12,Percent Effect,"30.3 µM, […]",-5.541%
CN(C)[C@H]1CCCCN(C(=O)c2cccc(-c3cccc(F)c3)c2)C1,Percent Effect,"30 µM, 30.03 µM",59.87%
CN(C)C1CCCN(C(=O)c2cccc(-c3ncc[nH]3)c2)CC1 (centres undefined),Percent Effect,"30 µM, 30.03 µM",-3.463%
CN(C)[C@H]1CCCCN(C(=O)c2cccc(N3CCS(=O)(=O)CC3)c2)C1,Percent Effect,"30 µM, 30.03 µM",11.69%
COCc1nc2cc(NCc3ccncc3)ccc2o1,Percent Effect,"30 µM, 30.03 µM",16.85%
COCc1nc2cc(NCc3ccc(C)o3)ccc2o1,Percent Effect,"30 µM, 30.03 µM",13.96%
CCC(C)CNc1ccc2oc(COC)nc2c1 (centres undefined),Percent Effect,"30 µM, 30.03 µM",94.42%
Cc1cccc(C(=O)N2CCN(CCC(C)C)CC2)n1,Percent Effect,"30.3 µM, […]",-20.29%
CCCN1Cc2nc(N3CCCC3)ncc2C1=O,Percent Effect,"30 µM, 30.03 µM",35.2%
FC(F)c1nnc2ccc(N3CCC4(CCOC4)C3)nn12 (centres undefined),Percent Effect,"30 µM, 30.03 µM",-51.53%
Cc1nnc2ccc(N3CCC4(CCOC4)C3)nn12 (centres undefined),Percent Effect,"30 µM, 30.03 µM",-17.43%
c1ccc(-c2nnc3ccc(N4CCC5(CCOC5)C4)nn23)cc1 (centres undefined),Percent Effect,"30 µM, 30.03 µM",81.34%
c1cc(-c2n[nH]cc2-c2ccnc(N3CCCCCC3)n2)ccn1,Percent Effect,"30.3 µM, […]",36.75%
CC(=O)N1CCN(C(=O)c2sc(-c3ccccc3F)nc2C)CC1,Percent Effect,"30 µM, 30.03 µM",-46.44%
Cc1nc(-c2ccccc2F)sc1C(=O)N1CCN(C)CC1,Percent Effect,"30 µM, 30.03 µM",37.21%
CCOC(=O)N1CCN(C(=O)c2sc(-c3ccccc3F)nc2C)CC1,Percent Effect,"30 µM, 30.03 µM",51.23%
CC(=O)N1CCO[C@H]2[C@H](OCCCn3cccn3)CC[C@@H]21.O=C(O)C(F)(F)F,Percent Effect,"30.3 µM, […]",-5.128%
COc1cccc(CN(Cc2ccco2)Cc2cnc(C)n2C)c1.O=C(O)CC(O)(CC(=O)O)C(=O)O,Percent Effect,"30.3 µM, […]",15.04%
CN1C[C@@H](C(=O)N(C)C)[C@@]2(CCc3ccccc3C(=O)N2)C1.Cl,Percent Effect,"30.3 µM, […]",-15.68%
CNc1nc(C)c(C(=O)N2CCCCC2CN2CCCCCC2)s1 (centres undefined),Percent Effect,"30 µM, 30.03 µM",17.59%
O=C(O)C(F)(F)F.O=C(O)C(F)(F)F.O=C(c1n[nH]c2c1CN(C1CCOC1)CC2)N1CCOCC1 (centres undefined),Percent Effect,"30.3 µM, […]",0.9809%
CN(C)CCN1C(=O)CCCC12CCCN(C(=O)c1ccncc1)C2.O=C(O)C(F)(F)F.O=C(O)C(F)(F)F (centres undefined),Percent Effect,"30.3 µM, […]",-7.261%
CN(C)CCN1C(=O)CCC12CCN(C(=O)c1cccnc1)CC2.O=C(O)C(F)(F)F.O=C(O)C(F)(F)F,Percent Effect,"30.3 µM, […]",75.6%
CN(C)CCN1C(=O)CCC12CCCN(C(=O)c1cccnc1)CC2.O=C(O)C(F)(F)F.O=C(O)C(F)(F)F (centres undefined),Percent Effect,"30.3 µM, […]",-25.41%
O=C(O)C(F)(F)F.c1coc(CN2CCO[C@H]3[C@H](OCC4CCCC4)CC[C@@H]32)c1,Percent Effect,"30.3 µM, […]",1.448%
Cc1csc(N2CCN(CC(=O)N3CCNC3=O)CC2C)n1 (centres undefined),Percent Effect,10 µM,-102.2%
CC(C)NC(=O)c1ccc2c(c1)nc1n2CCN(c2ccccc2)C1,Percent Effect,"30 µM, 30.03 µM",50.34%
CC(C)NC(=O)c1ccc2c(c1)nc1n2CCN(Cc2ccco2)C1,Percent Effect,"30 µM, 30.03 µM",-8.027%
CC(C)NC(=O)c1ccc2c(c1)nc1n2CCN(C(C)C)C1,Percent Effect,"30 µM, 30.03 µM",-14.37%
COCCN1CCC(CNC(=O)Nc2ccc(SC(F)(F)F)cc2)C1 (centres undefined),Percent Effect,"30.3 µM, […]",90.18%
CCC(C)NC(=O)c1nnn(-c2cccc3c2CCN(C)C3)c1C (centres undefined),Percent Effect,"30 µM, 30.03 µM",31.65%
OC1(c2ccccc2F)CCN(Cc2ccccc2N2CCCC2)CC1,Percent Effect,"30.3 µM, […]",56.26%
CSCC[C@@H](CO)Nc1ccc(-c2nc(C3CC3)no2)cn1,Percent Effect,"30.3 µM, […]",19.73%
COc1ccc(C2Nc3cc(Cl)ccc3C3=NCCN32)cc1OC (centres undefined),Percent Effect,"30 µM, 30.03 µM",25.02%
Cc1cc(C)c2cc(CNCC3CCCO3)c3nn(C)c(=O)n3c2c1 (centres undefined),Percent Effect,"30.3 µM, […]",73.49%
Cc1nc(C2CCNCC2)cc(N(C)Cc2cc3cc(F)ccc3[nH]2)n1,Percent Effect,"30 µM, 30.03 µM",7.512%
CC(C)(N)C(=O)N1CCC(c2nccnc2Oc2cccc(F)c2)CC1,Percent Effect,"30.3 µM, […]",6.584%
COc1ccc(C[C@H]2CN(Cc3ccoc3)CC[C@@H]2OC)cc1.O=C(O)C(F)(F)F,Percent Effect,"30.3 µM, […]",-8.959%
CC(C)N1CCO[C@@H]2CN(C(=O)Cc3cccs3)CC[C@@H]2C1.O=C(O)C(F)(F)F,Percent Effect,"30.3 µM, […]",-84.63%
Cc1nnc(CN2CCCC(CCc3ccccc3C(F)(F)F)C2)o1 (centres undefined),Percent Effect,"30.3 µM, […]",32.35%
CN1CCN(C(=O)[C@H]2C[C@H]3[C@H](CCN3Cc3cccs3)O2)CC1.O=C(O)C(F)(F)F.O=C(O)C(F)(F)F,Percent Effect,"30.3 µM, […]",-15.62%
O=S(=O)(NCCc1nc(-c2cccnc2)n[nH]1)NCc1ccccc1,Percent Effect,"30.3 µM, […]",-84.2%
Cc1cccc(CNCC2COC3(CCCC3)O2)c1C (centres undefined),Percent Effect,"30 µM, 30.03 µM",-15.5%
c1nc(N2CCc3[nH]cnc3C2)c2cc[nH]c2n1,Percent Effect,"30 µM, 30.03 µM",75.2%
COc1ccc(C[C@H]2CN(C(=O)CN(C)C)CC[C@H]2OC)cc1.O=C(O)C(F)(F)F,Percent Effect,"30.3 µM, […]",4.427%
O=c1c(CN2CCCCCC2)coc(O)c1CN1CCCCCC1,Percent Effect,"30 µM, 30.03 µM",14.22%
Fc1cccc(CN2CCC3(CCCN3c3ncccn3)CC2)c1.O=C(O)C(F)(F)F,Percent Effect,"30.3 µM, […]",-16.3%
O=C(O)C(F)(F)F.c1ccc(N2CCCC3(COCCN(c4nccs4)C3)C2)nc1 (centres undefined),Percent Effect,"30 µM, 30.03 µM",23.77%
CCCc1cc(C(=O)N2C[C@H](O)[C@@H](N3CCCC3)C2)ccn1,Percent Effect,"30.3 µM, […]",-5.682%
COc1cccc(S(=O)(=O)Cc2noc(CC(C)C)n2)c1,Percent Effect,"30.3 µM, […]",1.682%
CCc1n[nH]c(C2CN(C(=O)CCn3ccccc3=O)CCO2)n1 (centres undefined),Percent Effect,"30.3 µM, […]",7.899%
O=C1NCC2(CCCN(CCc3ccccc3)C2)Oc2ccccc21 (centres undefined),Percent Effect,"30.3 µM, […]",-38.35%
O=C(O)C(F)(F)F.O=C1CC2(CNCCN(C(=O)Nc3ccccc3)C2)CN1 (centres undefined),Percent Effect,"30.3 µM, […]",-24.96%
Cc1nccn1CCC1CCNCC1.Cl.Cl,Percent Effect,"30.3 µM, […]",-19.74%
Cc1cccnc1NCCNC(=O)c1cnc(-c2cccs2)nc1O,Percent Effect,"30 µM, 30.03 µM",-4.334%
CCN1CC[C@@]2(C(=O)Nc3ccccc3)CCN(S(C)(=O)=O)CC[C@@H]12.O=C(O)C(F)(F)F,Percent Effect,"30 µM, 30.03 µM",-16.54%
